Screening data: PubChem BioAssay, The Scripps Research Institute Molecular Screening Center
GPR151 ag – human GPR151 activation. Q8TDV0. PathHunter beta-arrestin GPR151 cells, luminescence. activation, % at 11.2 µM. 1% of 650,000 active. AID 1508602; in the data active means activation above about 4.9%;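 further: 0% = median of compound wells and 100% = cells with positive control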
TEAD-YAP block – TEAD-YAP interaction inhibition; AID 1259422; inhibition, % at 9.12 µM; 1.4% of 640,000 active; HEK-TIYL cells, TEAD-Gal4/YAP UAS-luciferase luminescence; in the data active means inhibition above about 32%;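 further: 0% = median of test compound wells and 100% = reference inhibitor wells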
MITF primary – blocks human microphthalmia-associated transcription factor; O75030; AlphaScreen MITF homodimerization, bead proximity signal; inhibition, % at 2.6 µM; 0.91% of 650,000 active; AID 1259374; in the data active means inhibition above about 50%;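 further: 0% = vehicle wells with protein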
Target sequence (O75030 whole entry, looked up): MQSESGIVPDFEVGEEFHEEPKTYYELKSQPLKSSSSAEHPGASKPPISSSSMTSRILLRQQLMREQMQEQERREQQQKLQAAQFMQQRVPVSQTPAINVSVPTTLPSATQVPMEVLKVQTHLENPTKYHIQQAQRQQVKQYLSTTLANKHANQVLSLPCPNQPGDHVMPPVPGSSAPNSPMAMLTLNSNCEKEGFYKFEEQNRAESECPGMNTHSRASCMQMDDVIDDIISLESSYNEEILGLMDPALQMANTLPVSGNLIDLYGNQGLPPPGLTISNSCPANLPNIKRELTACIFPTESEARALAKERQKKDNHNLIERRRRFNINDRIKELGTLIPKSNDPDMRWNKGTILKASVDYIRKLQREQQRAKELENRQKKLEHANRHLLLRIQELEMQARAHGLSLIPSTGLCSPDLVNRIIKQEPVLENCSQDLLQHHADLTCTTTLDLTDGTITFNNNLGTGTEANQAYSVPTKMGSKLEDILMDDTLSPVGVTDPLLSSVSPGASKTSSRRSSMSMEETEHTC
FBW7 act – activators of human E3 ligase FBW7. AlphaScreen FBW7–phospho-cyclin E peptide binding, activator screen. 0.13% of 650,000 active. AID 1259310. normalized activity (activation), % at 26.1 µM. Q969H0; in the data active means normalized activity above about 1.9%;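 further: purified mutant Fbw7 with reduced substrate affinity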
GPR151 confirm – human GPR151 activation, confirmation screen | shares compounds with GPR151 ag | GPR151 PathHunter beta-arrestin cells, luminescence, 90 min; % of EA-reagent control over plate median | activation, % at 11.2 µM | 6,700 tested, under 10 active | AID 1508609;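 active means mean percent activation across replicates above the confirmation screen cutoff of 4.91%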
GPR119 counter – counter-screen for GPR151 activators: effect on human GPR119. shares compounds with GPR151 ag. GPR119 PathHunter beta-arrestin cells, luminescence, 90 min; 0 = compound-well median, 100 = enzyme-acceptor control. activation, % at 11.2 µM. 0.3% of 6,700 active. AID 1508611;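 active means mean percent activation in the counterscreen above 29.09%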;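 further: counterscreen on off-target GPR119 to flag nonselective hits from the GPR151 activator screen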
An asterisk follows results filed as active; / = not tested or not shown; ! = not active in a repeat. An excerpt weighted towards active compounds, which were near 3.5% of everything screened.

SMILES | GPR151 ag | TEAD-YAP block | MITF primary | FBW7 act | GPR151 confirm | GPR119 counter
CSC1=C(C#N)C(c2ccc3c(c2)OCO3)CC(=O)N1 (stereo not drawn) | 5.1* | -2 | -2 | 0 | 0 | 2
CCCCn1c(SCc2cccc([N+](=O)[O-])c2)nc2ccsc2c1=O | 1 | 2 | -15 | 0 | / | /
COc1ccc(CC(=O)N2N=C(c3cccnc3)CC2(O)C(F)(F)F)cc1 (stereo not drawn) | 4.9* | 25 | 2 | 1 | 1 | 10
Fc1ccc(-c2ccc(SCc3cccnc3)nn2)cc1 | -1 | -59 | 4 | 0 | / | /
CCC(C)NC(=O)C1CCN(S(=O)(=O)c2c(C)cc(C)cc2C)CC1 (stereo not drawn) | -1 | 1 | 7 | 0 | / | /
Fc1ccccc1Nc1nc(NCc2ccco2)c2ccccc2n1 | 1 | -13 | -1 | 0 | / | /
Cc1ccc(N(C)C(=O)CN(C)S(=O)(=O)c2ccc3[nH]c4c(c3c2)CCCC4)cc1 | -2 | -11 | -3 | 0 | / | /
CCc1ccc(CNCc2c(C(=O)N3C[C@@H](C)O[C@@H](C)C3)nc3ccc(Cl)cn23)nc1 | -1 | -3 | 24 | 0 | / | /
COc1cc(NC(=O)c2ccc(-c3ccc(C(=O)NC4CC4)cc3)s2)cc(OC)c1OC | 5.3* | 43* | 7 | 0 | 1 | 4
Cc1cn2c3c(=O)n(CC(C)C)c(=O)n(C)c3nc2n1C | 5.6* | 5 | 13 | 0 | -1 | 6
Cc1ccc(C(=O)CC(NCCc2c[nH]c3ccccc23)C(=O)O)cc1 (stereo not drawn) | -1 | -1 | 4 | 0 | / | /
O=C(CNC1CCCCC1)Nc1c2c(nc3c1CCC3)CCC2 | 0 | -7 | 40 | 0 | / | /
COc1cc(N=Cc2c(O)n(-c3ccccc3F)c(=O)[nH]c2=O)cc(OC)c1 | 1 | -23 | 12 | 0 | / | /
COc1ccc(-c2nn(-c3ccccc3)cc2/C=C(\C#N)C(N)=O)cc1 | 0 | -13 | -1 | 1 | / | /
CCOC(=O)C1=C(C)N=c2s/c(=C\c3ccc(Br)o3)c(=O)n2C1c1ccc(OC(C)C)cc1 (stereo not drawn) | 5.0* | -7 | 14 | 0 | 1 | -7
NC(=O)c1ccc(-c2cc(Nc3ccc(Oc4ccccc4)cc3)nc(N)n2)cc1 | -1 | 5 | 3 | 0 | / | /
Fc1ccc(-c2cc(NCCCn3ccnc3)nc(-c3ccncc3)n2)cc1 | 1 | -4 | 43 | 0 | / | /
O=C(O)C1CCCN(S(=O)(=O)c2cccc(C(F)(F)F)c2)C1 (stereo not drawn) | 1 | -1 | -2 | 0 | / | /
O=C(Nc1nnc(N2CCCC2)s1)Nc1ccc(Br)cc1F | 5.6* | -11 | 0 | 0 | 0 | -3
Cc1[nH]c2ccccc2c1/C=N/Nc1ccccc1[N+](=O)[O-] | 6.9* | -54 | 40 | 0 | 0 | 9
COC(=O)CN1C(=O)S/C(=C/c2ccco2)C1=O | 7.0* | 2 | 20 | 0 | 2 | -13
CCOC(=O)Cc1ccc(N(Cc2ccc(Cl)cc2)S(=O)(=O)c2c(C)cc(C)cc2C)cc1 | 1 | -1 | -6 | 0 | / | /
CN(Cc1ccccc1)C(=O)CCC1CCN(C(=O)c2cc[n+]([O-])cc2)CC1 | 5.6* | 0 | 14 | 0 | 1 | 6
CCCCCCCCON1C(=O)C2C3C=CC(O3)C2C1=O (stereo not drawn) | 0 | -10 | 8 | 0 | / | /
O=C(CC(NCCO)C(=O)O)Nc1cccc(Cl)c1 (stereo not drawn) | 3 | 1 | -6 | 0 | / | /
CO[C@@H]1COC(=O)[C@H](COCc2ccccc2)NC(=O)C/C=C/[C@@H](C)[C@H](OC)COC(=O)[C@H](C)NC(=O)C/C=C/C1C (stereo partly drawn) | 4.9* | / | 23 | 0 | 0 | 13
CCN(CCn1cccn1)c1nc2nonc2nc1NCc1ccccc1 | 6.5* | -4 | 8 | 0 | 0 | 2
COc1cccc(CC(=O)Nc2nc3ccccc3[nH]2)c1 | 5.6* | -5 | 4 | 0 | 0 | -6
CC1(C2CCN(C(=O)C(=O)c3ccccc3)CC2)NC(=O)N(C2Cc3ccccc3C2)C1=O (stereo not drawn) | 5.2* | 1 | -9 | 0 | 0 | 5
O=C(Cn1ncc2c(Cl)cccc21)NCc1cccc(Br)c1 | 6.5* | -9 | 0 | 0 | 0 | 0
